In PubChem BioAssay AID1159580 (chemical genetic matrix, 2015):
About 2,000 (36%) of roughly 5,500 compounds were called active. Another 18% or so got no clear call; they are omitted. No stated cut-off is given here; in the data, active means normalized growth mostly below about 0.91 (no sharp cut-off); inconclusive means no clear call, values can overlap the other calls; inactive means mostly above about 0.92. The list shows a part of the results.

Experiment: chemical genetic growth profiling, strain panel (AID 1159580);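 further: tested at 20 µM; growth read once vehicle control cultures reached saturation at 30 °C; 1 = growth at the plate median or of vehicle wells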
Conditions: S. cerevisiae deletion strains, growth OD

Measured: normalized growth

O=C(OC1Cc2c(O)cc(O)cc2OC1c1cc(=O)c(O)c2c(O)c(O)cc(C3Oc4cc(O)cc(O)c4CC3O)c2c1)c1cc(O)c(O)c(O)c1 (configuration not stated)
active: locus YJL187C, strain SWE1 (second series), stronger effect = lower value 0.0967 | locus YJR043C, strain POL32, stronger effect = lower value 0.203 | locus YJR075W, strain HOC1, stronger effect = lower value 0.58 | locus YKL190W, strain CNB1, stronger effect = lower value 0.126 | locus YKR001C, strain vps1, stronger effect = lower value 0.688 | locus YLR039C, strain RIC1, stronger effect = lower value 0.17 | locus YLR058C, strain SHM2, stronger effect = lower value 0.183 | locus YLR262C, strain YPT6 (second series), stronger effect = lower value 0.811 | locus YLR262C, strain YPT6, stronger effect = lower value 0.342 | locus YLR268W, strain sec22, stronger effect = lower value 0.609 | locus YLR330W, strain CHS5, stronger effect = lower value 0.708 | locus YLR342W, strain FKS1 (second series), stronger effect = lower value 0.263 | locus YLR357W, strain rsc2, stronger effect = lower value 0.744 | locus YLR371W, strain rom2, stronger effect = lower value 0.711 | locus YLR418C, strain cdc73, stronger effect = lower value 0.356 | locus YML016C, strain PPZ1, stronger effect = lower value 0.0879 | locus YML032C, strain rad52, stronger effect = lower value 0.879 | locus YMR058W, strain fet3, stronger effect = lower value 0.252 | locus YMR223W, strain ubp8, stronger effect = lower value 0.761 | locus YMR231W, strain pep5, stronger effect = lower value 0.866 | locus YMR307W, strain GAS1, stronger effect = lower value 0.339 | locus YNL067W, strain RPL9B, stronger effect = lower value 0.486 | locus YNL128W, strain TEP1, stronger effect = lower value 0.145 | locus YNL153C, strain GIM3, stronger effect = lower value 0.417 | locus YNL209W, strain ssb2, stronger effect = lower value 0.749 | locus YNL233W, strain BNI4, stronger effect = lower value 0.621 | locus YNR052C, strain pop2, stronger effect = lower value 0.648 | locus YOL006C, strain TOP1, stronger effect = lower value 0.139 | locus YOL147C, strain pex11, stronger effect = lower value 0.865 | locus YOR061W, strain CKA2, stronger effect = lower value 0.383 | locus YOR069W, strain VPS5, stronger effect = lower value 0.485 | locus YOR106W, strain vam3, stronger effect = lower value 0.657 | locus YOR136W, strain idh2, stronger effect = lower value 0.906 | locus YOR144C, strain elg1, stronger effect = lower value 0.915 | locus YOR184W, strain ser1, stronger effect = lower value 0.578 | locus YOR270C, strain vph1, stronger effect = lower value 0.638 | locus YOR290C, strain snf2, stronger effect = lower value 0.827 | locus YPL051W, strain arl3, stronger effect = lower value 0.827 | locus YPL241C, strain CIN2, stronger effect = lower value 0.636 | locus YPR167C, strain met16, stronger effect = lower value 0.878 | strain wtn01, stronger effect = lower value 0.667
inactive: locus YJL187C, strain SWE1, stronger effect = lower value 0.95 | locus YKL009W, strain mrt4, stronger effect = lower value 1.02 | locus YKL068W, stronger effect = lower value 0.996 | locus YKL085W, strain MDH1 (second series), stronger effect = lower value 0.994 | locus YKL085W, strain MDH1, stronger effect = lower value 0.994 | locus YKL160W, strain elf1, stronger effect = lower value 0.969 | locus YKR026C, strain gcn3, stronger effect = lower value 0.967 | locus YKR091W, strain srl3, stronger effect = lower value 1 | locus YLL001W, strain dnm1, stronger effect = lower value 0.967 | locus YLL026W, stronger effect = lower value 0.978 | locus YLL041C, strain sdh2, stronger effect = lower value 0.989 | locus YLR027C, strain aat2, stronger effect = lower value 0.955 | locus YLR102C, strain apc9, stronger effect = lower value 0.973 | locus YLR221C, strain rsa3, stronger effect = lower value 0.925 | locus YLR258W, strain gsy2, stronger effect = lower value 0.946 | locus YLR320W, strain mms22, stronger effect = lower value 0.927 | locus YLR342W, strain FKS1, stronger effect = lower value 0.929 | locus YLR370C, strain arc18, stronger effect = lower value 0.916 | locus YLR384C, strain iki3, stronger effect = lower value 0.971 | locus YML120C, strain ndi1, stronger effect = lower value 0.952 | locus YML124C, strain tub3, stronger effect = lower value 0.958 | locus YMR078C, strain ctf18, stronger effect = lower value 0.973 | locus YMR125W, strain sto1, stronger effect = lower value 1.03 | locus YMR129W, stronger effect = lower value 1 | locus YMR205C, strain PFK2, stronger effect = lower value 0.901 | locus YNL071W, strain lat1, stronger effect = lower value 1 | locus YNL248C, strain rpa49, stronger effect = lower value 0.986 | locus YNL250W, strain rad50, stronger effect = lower value 0.99 | locus YNL271C, strain bni1, stronger effect = lower value 0.963 | locus YNL298W, strain CLA4, stronger effect = lower value 1 | locus YNL307C, strain MCK1, stronger effect = lower value 0.93 | locus YNL322C, strain KRE1 (second series), stronger effect = lower value 1.02 | locus YNR049C, strain mso1, stronger effect = lower value 0.997 | locus YOL012C, strain htz1 0.293 | locus YOR001W, strain rrp6, stronger effect = lower value 0.962 | locus YOR070C, strain gyp1, stronger effect = lower value 0.938 | locus YOR080W, strain dia2, stronger effect = lower value 0.966 | locus YOR083W, strain WHI5, stronger effect = lower value 0.937 | locus YOR265W, strain rbl2, stronger effect = lower value 0.969 | locus YOR316C, strain cot1, stronger effect = lower value 0.958 | locus YPL078C, strain atp4, stronger effect = lower value 0.957 | locus YPL106C, strain sse1, stronger effect = lower value 0.872 | locus YPL240C, strain hsp82, stronger effect = lower value 0.97 | locus YPR119W, strain clb2, stronger effect = lower value 0.988 | locus YPR141C, strain kar3, stronger effect = lower value 0.993 | locus YPR163C, strain tif3, stronger effect = lower value 0.969
